# Experiments:
# Test in all cases: DAPPL (digital affinity profiling via proximity ligation, sequencing); 10 mM Tris-HCl pH 7.5, 50 mM NaCl, 1 mM DTT, 4% glycerol, room temperature, 30 min; GST-TFs on glutathione beads, 16-mer random dsDNA library, 0.1% formaldehyde crosslink after washing; high values mean tight binding
# Details in all cases: protein: recombinant; tags: N-terminal GST; dsDNA, one strand shown
# FLI1 = target: T1, FLI1 (Homo sapiens, UniProt Q01543 1-452)
# T1 sequence: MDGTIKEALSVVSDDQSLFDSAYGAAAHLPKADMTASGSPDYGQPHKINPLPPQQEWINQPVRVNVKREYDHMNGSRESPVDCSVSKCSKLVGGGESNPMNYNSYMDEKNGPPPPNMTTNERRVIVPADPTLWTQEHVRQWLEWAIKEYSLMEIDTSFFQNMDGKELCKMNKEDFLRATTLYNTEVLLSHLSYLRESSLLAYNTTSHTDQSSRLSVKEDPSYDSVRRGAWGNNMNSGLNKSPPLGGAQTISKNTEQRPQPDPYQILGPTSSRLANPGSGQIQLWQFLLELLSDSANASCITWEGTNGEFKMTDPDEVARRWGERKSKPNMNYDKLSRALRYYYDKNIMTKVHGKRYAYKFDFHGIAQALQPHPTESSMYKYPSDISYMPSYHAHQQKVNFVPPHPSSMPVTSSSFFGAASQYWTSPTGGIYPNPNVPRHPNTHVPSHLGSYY
# Outline: (§1)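 Pools were built from human transcription factors expressed in yeast as GST fusions, captured on glutathione beads and DNA-barcoded, along with a tag-only sample. Incubation with 200 nmole of a 16-mer random double-stranded DNA library lasted 30 min at room temperature in Tris/NaCl/DTT/glycerol buffer, and was followed by washing, 0.1% formaldehyde crosslinking, proximity ligation, PCR amplification and Illumina NextSeq500 sequencing. Binding signal is the quotient of each hexamer's read frequency for a factor and its frequency for the tag-only sample.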
# ELK1 = target: T2, ELK1 (Homo sapiens, UniProt P19419 1-428)
# T2 sequence: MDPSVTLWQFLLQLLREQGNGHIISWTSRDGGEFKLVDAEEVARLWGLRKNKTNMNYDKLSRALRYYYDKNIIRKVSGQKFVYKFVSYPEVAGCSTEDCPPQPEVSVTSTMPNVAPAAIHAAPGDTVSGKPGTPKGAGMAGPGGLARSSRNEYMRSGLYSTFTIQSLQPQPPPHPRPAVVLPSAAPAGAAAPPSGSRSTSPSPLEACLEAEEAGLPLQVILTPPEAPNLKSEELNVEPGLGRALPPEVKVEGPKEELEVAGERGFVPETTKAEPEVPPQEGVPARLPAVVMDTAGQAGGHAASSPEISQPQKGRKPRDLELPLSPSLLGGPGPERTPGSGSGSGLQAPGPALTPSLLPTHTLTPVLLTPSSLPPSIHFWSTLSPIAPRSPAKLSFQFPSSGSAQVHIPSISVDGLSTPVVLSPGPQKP
# Outline: as §1
# GABPA = target: T3, GABPA (Homo sapiens, UniProt Q06546 1-454)
# T3 sequence: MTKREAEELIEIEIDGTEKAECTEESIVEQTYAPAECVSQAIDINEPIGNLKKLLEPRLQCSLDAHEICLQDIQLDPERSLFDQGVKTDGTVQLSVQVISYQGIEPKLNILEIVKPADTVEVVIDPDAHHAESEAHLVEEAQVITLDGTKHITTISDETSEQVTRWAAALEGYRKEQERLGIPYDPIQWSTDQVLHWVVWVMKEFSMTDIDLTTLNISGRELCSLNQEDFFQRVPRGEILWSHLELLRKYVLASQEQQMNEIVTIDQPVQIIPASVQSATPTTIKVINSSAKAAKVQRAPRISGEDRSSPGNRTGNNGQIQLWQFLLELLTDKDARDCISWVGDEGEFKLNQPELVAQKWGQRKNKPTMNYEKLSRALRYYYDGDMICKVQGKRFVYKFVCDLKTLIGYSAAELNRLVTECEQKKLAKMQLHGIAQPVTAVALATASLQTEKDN
# Outline: as §1
# ERG = target: T4, ERG (Homo sapiens, UniProt P11308 1-479)
# T4 sequence: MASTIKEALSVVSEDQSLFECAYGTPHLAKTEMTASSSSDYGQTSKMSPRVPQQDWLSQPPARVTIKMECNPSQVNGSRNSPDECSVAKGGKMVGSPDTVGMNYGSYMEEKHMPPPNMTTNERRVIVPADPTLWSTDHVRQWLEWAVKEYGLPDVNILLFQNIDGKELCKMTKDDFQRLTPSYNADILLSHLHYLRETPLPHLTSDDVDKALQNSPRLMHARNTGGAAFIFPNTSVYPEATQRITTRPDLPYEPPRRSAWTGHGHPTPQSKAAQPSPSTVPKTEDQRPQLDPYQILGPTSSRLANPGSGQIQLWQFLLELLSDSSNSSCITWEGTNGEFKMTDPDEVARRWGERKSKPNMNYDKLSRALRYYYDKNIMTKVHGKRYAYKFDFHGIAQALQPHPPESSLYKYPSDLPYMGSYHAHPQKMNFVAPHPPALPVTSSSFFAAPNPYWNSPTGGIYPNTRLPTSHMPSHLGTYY
# Outline: as §1
# ELF1 = ELF1 (Homo sapiens, UniProt P32519 1-619)
# Outline: as §1
# EHF = target: T5, EHF (Homo sapiens, UniProt Q9NZC4 1-300)
# T5 sequence: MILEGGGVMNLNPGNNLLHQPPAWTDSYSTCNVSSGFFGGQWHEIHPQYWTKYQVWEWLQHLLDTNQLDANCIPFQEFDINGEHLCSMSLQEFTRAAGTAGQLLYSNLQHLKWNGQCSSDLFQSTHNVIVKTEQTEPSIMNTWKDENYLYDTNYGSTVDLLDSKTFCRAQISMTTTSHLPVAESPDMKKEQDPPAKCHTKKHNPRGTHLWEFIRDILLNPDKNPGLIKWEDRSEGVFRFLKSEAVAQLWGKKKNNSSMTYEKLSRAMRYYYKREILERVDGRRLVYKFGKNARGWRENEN
# Outline: as §1
# SPI1 = SPI1 (Homo sapiens, UniProt P17947 1-270)
# Outline: as §1
# SPIB = SPIB (Homo sapiens, UniProt Q01892 1-262)
# Outline: as §1
# ELK3 = target: T6, ELK3 (Homo sapiens, UniProt P41970 1-407)
# T6 sequence: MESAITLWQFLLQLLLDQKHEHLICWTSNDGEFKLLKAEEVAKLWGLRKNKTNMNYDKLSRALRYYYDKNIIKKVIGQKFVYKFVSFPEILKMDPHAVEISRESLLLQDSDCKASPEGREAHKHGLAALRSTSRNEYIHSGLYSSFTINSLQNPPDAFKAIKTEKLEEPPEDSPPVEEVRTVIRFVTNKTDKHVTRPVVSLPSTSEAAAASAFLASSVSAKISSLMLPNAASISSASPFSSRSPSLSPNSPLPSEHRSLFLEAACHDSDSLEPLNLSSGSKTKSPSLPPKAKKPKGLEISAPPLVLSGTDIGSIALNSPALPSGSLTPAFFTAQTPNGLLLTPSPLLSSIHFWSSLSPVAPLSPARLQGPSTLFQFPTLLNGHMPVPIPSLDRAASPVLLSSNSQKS
# Outline: as §1
# ETV5 = ETV5 (Homo sapiens, UniProt P41161 1-510)
# Outline: as §1
# ELF4 = ELF4 (Homo sapiens, UniProt Q99607 1-663)
# Outline: as §1
# ELF3 = target: T7, ELF3 (Homo sapiens, UniProt P78545 1-371)
# T7 sequence: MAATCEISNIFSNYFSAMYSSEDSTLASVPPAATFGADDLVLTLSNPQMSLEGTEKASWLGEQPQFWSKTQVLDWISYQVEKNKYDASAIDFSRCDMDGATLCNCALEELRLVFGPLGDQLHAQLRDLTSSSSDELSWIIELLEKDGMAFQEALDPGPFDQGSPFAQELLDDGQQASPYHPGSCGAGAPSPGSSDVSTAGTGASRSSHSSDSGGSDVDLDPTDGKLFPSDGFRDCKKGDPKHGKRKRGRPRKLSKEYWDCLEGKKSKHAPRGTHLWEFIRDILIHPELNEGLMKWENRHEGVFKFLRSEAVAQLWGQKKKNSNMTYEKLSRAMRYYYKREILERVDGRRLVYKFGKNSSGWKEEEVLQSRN
# Outline: as §1
# ETV1 = ETV1 (Homo sapiens, UniProt P50549 1-477)
# Outline: as §1
# ERF = target: T8, ERF (Homo sapiens, UniProt P50548 1-548)
# T8 sequence: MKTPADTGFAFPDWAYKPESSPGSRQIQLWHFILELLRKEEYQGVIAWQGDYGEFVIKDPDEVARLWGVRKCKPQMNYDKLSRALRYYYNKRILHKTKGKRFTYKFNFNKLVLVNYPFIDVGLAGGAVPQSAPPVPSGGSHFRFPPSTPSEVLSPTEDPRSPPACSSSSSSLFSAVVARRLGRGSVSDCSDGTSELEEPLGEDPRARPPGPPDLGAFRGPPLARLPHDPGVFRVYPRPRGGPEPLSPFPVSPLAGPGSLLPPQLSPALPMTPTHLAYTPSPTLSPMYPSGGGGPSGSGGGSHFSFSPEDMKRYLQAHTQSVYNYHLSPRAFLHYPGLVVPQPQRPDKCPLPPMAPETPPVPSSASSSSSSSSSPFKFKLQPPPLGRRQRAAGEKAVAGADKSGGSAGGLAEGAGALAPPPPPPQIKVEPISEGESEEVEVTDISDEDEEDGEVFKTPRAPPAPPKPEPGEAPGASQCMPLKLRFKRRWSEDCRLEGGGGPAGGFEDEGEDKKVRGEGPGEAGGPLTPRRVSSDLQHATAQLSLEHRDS
# Outline: as §1
# ETV3L = target: T9, ETV3L (Homo sapiens, UniProt Q6ZN32 1-361)
# T9 sequence: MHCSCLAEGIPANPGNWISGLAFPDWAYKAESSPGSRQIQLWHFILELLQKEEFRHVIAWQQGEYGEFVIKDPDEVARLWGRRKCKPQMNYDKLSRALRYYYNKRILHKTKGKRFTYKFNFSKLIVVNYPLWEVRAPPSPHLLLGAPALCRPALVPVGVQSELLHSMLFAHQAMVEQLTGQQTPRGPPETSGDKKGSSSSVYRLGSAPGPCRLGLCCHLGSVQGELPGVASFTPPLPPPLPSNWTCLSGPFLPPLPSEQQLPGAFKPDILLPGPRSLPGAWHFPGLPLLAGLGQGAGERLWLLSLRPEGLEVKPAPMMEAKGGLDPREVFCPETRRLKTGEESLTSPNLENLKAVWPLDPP
# Outline: as §1
# ETS2 = target: T10, ETS2 (Homo sapiens, UniProt P15036 1-469)
# T10 sequence: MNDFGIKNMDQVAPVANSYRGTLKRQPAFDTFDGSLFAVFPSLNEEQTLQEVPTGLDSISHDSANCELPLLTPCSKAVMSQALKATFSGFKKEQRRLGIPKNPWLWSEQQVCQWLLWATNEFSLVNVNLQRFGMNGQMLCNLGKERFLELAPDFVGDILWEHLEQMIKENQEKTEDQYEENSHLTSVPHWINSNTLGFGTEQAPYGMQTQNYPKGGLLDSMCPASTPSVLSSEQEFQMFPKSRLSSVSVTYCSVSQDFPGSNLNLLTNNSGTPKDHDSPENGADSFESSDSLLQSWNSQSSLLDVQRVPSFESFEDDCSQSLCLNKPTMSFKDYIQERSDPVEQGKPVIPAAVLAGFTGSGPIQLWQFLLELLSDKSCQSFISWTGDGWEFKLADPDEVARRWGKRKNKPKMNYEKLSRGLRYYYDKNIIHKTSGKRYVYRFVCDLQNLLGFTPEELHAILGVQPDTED
# Outline: as §1
# ETV3 = target: T11, ETV3 (Homo sapiens, UniProt P41162-2 1-143)
# T11 sequence: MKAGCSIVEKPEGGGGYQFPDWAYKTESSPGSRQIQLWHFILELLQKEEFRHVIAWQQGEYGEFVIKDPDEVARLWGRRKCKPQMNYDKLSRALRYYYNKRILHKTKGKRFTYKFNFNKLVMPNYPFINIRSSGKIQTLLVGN
# Outline: as §1
# ETV6 = ETV6 (Homo sapiens, UniProt P41212 1-452)
# Outline: as §1
# Sequence of ELF1 (P32519 whole entry): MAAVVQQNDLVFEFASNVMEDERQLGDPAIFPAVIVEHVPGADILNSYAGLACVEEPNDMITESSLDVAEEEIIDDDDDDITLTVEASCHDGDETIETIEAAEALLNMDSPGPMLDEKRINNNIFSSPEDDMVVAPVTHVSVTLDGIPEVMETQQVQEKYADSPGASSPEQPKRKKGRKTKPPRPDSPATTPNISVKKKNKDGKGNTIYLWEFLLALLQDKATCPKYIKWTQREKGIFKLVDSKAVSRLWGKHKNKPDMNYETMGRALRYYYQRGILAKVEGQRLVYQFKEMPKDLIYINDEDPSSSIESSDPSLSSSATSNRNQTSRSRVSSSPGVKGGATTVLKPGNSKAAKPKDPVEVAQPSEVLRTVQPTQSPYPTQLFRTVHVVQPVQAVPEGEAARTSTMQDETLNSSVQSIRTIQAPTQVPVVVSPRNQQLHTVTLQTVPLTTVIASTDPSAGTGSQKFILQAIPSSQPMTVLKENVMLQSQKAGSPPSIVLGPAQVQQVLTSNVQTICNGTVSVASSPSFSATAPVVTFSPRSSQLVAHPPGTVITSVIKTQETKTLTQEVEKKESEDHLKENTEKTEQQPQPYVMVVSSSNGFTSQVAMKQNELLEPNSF
# Sequence of SPIB (Q01892 whole entry): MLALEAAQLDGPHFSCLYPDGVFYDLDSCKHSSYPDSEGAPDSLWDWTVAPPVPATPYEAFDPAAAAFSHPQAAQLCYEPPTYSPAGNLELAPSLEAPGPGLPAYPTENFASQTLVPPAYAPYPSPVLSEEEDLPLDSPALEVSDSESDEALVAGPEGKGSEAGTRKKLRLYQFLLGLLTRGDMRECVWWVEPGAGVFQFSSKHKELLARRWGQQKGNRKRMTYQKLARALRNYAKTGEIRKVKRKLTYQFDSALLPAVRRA
# Sequence of ETV5 (P41161 whole entry): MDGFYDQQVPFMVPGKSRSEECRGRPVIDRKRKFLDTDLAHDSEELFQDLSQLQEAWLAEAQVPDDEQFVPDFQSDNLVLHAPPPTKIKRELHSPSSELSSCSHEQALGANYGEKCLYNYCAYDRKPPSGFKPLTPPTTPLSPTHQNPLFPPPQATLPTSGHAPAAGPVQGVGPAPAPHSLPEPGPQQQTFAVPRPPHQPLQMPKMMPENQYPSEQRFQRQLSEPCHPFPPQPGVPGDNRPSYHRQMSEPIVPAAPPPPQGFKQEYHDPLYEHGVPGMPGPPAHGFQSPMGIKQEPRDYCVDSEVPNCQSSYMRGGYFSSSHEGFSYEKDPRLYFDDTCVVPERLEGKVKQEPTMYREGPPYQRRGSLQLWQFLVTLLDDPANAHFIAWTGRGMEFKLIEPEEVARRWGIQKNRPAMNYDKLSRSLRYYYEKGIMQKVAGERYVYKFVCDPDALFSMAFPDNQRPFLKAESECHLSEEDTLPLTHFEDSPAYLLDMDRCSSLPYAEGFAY
# Sequence of ETV6 (P41212 whole entry): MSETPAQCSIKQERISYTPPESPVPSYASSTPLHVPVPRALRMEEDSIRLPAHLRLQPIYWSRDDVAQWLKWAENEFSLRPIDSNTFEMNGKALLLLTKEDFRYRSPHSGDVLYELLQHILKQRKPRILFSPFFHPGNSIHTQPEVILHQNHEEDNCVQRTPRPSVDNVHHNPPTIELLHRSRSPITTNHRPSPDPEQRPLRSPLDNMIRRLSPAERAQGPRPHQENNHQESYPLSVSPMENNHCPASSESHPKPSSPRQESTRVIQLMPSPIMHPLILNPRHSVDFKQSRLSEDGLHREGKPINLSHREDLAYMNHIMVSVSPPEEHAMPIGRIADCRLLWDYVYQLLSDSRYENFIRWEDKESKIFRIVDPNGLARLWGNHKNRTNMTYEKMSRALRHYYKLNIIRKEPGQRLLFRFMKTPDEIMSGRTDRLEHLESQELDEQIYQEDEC
# Sequence of ELF4 (Q99607 whole entry): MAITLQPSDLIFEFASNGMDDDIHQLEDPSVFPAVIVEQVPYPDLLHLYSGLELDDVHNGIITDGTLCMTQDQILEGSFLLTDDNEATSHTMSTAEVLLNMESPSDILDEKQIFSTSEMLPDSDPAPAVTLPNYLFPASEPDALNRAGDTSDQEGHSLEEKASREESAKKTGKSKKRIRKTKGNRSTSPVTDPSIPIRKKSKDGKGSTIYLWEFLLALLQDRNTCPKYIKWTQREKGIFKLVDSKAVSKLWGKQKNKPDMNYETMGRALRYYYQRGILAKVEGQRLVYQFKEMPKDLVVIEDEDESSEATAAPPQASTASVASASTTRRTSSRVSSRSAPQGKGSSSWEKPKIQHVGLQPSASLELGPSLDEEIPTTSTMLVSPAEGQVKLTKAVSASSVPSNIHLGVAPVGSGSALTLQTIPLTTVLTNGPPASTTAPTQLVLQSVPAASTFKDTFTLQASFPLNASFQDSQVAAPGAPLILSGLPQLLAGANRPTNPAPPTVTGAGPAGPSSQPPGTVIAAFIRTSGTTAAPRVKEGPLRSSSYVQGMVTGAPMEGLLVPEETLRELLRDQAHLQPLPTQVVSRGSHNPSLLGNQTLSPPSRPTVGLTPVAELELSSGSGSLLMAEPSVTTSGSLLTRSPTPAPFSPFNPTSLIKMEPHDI
# Sequence of ETV1 (P50549 whole entry): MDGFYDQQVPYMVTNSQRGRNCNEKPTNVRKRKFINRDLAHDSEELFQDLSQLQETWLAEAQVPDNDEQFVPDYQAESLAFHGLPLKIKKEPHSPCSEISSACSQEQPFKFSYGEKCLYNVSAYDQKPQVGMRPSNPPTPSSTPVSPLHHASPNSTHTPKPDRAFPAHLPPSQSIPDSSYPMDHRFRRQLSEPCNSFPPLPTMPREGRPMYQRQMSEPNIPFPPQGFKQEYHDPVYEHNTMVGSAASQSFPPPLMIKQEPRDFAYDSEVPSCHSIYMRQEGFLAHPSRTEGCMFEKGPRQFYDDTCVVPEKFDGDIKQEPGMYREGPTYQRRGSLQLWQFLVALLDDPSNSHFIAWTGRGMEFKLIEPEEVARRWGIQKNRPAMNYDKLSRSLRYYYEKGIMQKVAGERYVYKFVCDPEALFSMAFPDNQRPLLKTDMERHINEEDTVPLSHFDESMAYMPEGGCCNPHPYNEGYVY
sequence,measurement,setting,value
ACGGCA,binding signal,FLI1,"1.04 fold enrichment (6-mer frequency, TF over GST control)"
same,binding signal,ELK1,"1.01 fold enrichment (6-mer frequency, TF over GST control)"
same,binding signal,GABPA,"1.1 fold enrichment (6-mer frequency, TF over GST control)"
same,binding signal,ERG,"1.03 fold enrichment (6-mer frequency, TF over GST control)"
same,binding signal,ELF1,"1.04 fold enrichment (6-mer frequency, TF over GST control)"
same,binding signal,EHF,"1.11 fold enrichment (6-mer frequency, TF over GST control)"
same,binding signal,SPI1,"1.05 fold enrichment (6-mer frequency, TF over GST control)"
same,binding signal,SPIB,"1.1 fold enrichment (6-mer frequency, TF over GST control)"
same,binding signal,ELK3,"1.01 fold enrichment (6-mer frequency, TF over GST control)"
same,binding signal,ETV5,"1.13 fold enrichment (6-mer frequency, TF over GST control)"
same,binding signal,ELF4,"1.06 fold enrichment (6-mer frequency, TF over GST control)"
same,binding signal,ELF3,"1.1 fold enrichment (6-mer frequency, TF over GST control)"
same,binding signal,ETV1,"1.03 fold enrichment (6-mer frequency, TF over GST control)"
same,binding signal,ERF,"1.01 fold enrichment (6-mer frequency, TF over GST control)"
same,binding signal,ETV3L,"1.1 fold enrichment (6-mer frequency, TF over GST control)"
same,binding signal,ETS2,"1.09 fold enrichment (6-mer frequency, TF over GST control)"
same,binding signal,ETV3,"1.06 fold enrichment (6-mer frequency, TF over GST control)"
same,binding signal,ETV6,"1.14 fold enrichment (6-mer frequency, TF over GST control)"
